Experimental findings from the supplement of paper PMC5919970 are described below.

This experiment has as its system TYKNU. Nature of the experiment: fractional viability relative to vehicle; TYKNU is a high-grade serous ovarian cancer line; higher = less growth inhibition. The conditions noted are these: 72 h, genotype: OPA1 knockout (sgOPA1 #2). Summed up:
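Drug treatment lasted 72 h, with cells grown at 37 °C in 5% CO2 in RPMI 1640 supplemented with 10% FBS. Beforehand, TYKNU control cells or their lentiCRISPRv2 knockout derivatives had been seeded at 500 cells per well into drug-stamped 384-well plates carrying a ~2100-compound library at 2 or 10 μM, in duplicate. Viability came from Cell Titer Glo luminescence, with averaged duplicate treatment wells normalised to duplicate control wells in the same plate position.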

Counter-ions that a name gives are not always drawn. The full ranking holds about 2,000 compounds; the median of “fractional viability relative to vehicle” is about 0.92, and the lowest 2% start at about 0.11. The full list was thinned out, with the lowest values kept by preference.

Turning to `Nc1cccc(S(=O)(=O)N2CCCN(S(=O)(=O)c3ccc4c(c3)OCCO4)CC2)c1`, the fractional viability by setting is: (2uM) 0.783; (10uM) 0.849.

`CNC(=O)[C@@H](NC(=O)[C@H](CC(C)C)[C@H](O)C(=O)NO)C(C)(C)C` [Marimastat(BB-2516)] had a fractional viability (2uM) of 0.952 and a fractional viability (10uM) of 0.73.

`COc1cc(Nc2c(C#N)cnc3cc(OCCCN4CCN(C)CC4)c(OC)cc23)c(Cl)cc1Cl` [Bosutinib (SKI-606)] had a fractional viability (2uM) of 0.995 and a fractional viability (10uM) of 0.284.

For the compound `O=[N+]([O-])c1ccc(Nc2nc(N3CCOCC3)nc(N3CCOCC3)n2)cc1`, the fractional viability (2uM) came to 0.893 and the fractional viability (10uM) is 0.934.

With `C/C=C1\NC(=O)[C@H]2CSSCC/C=C/[C@H](CC(=O)N[C@H](C(C)C)C(=O)N2)OC(=O)[C@H](C(C)C)NC1=O` [Romidepsin (FK228, Depsipeptide)], the fractional viability by setting is: (2uM) 0.0685; (10uM) 0.0492.

`O=C(NNc1ccccc1)c1ccncc1` gave a fractional viability (2uM) of 0.769 and a fractional viability (10uM) of 0.792.

The compound `O=C(CSc1nc2c(c(=O)n1-c1ccccc1)SCC2)Nc1ccc(-c2ccccc2)cn1` returned a fractional viability (2uM) of 1.09 and a fractional viability (10uM) of 0.948.

For `CC1=CC(=O)c2ccccc2C1=O` [Menadione], the fractional viability by setting is: (2uM) 0.94; (10uM) 0.75.

As for `O=C(c1ccc(Nc2nccc(-c3cc4ccccc4s3)n2)cc1)N1CCC(N2CCCC2)CC1` [IKK-16 (IKK Inhibitor VII)], the fractional viability (2uM) is 0.74 and the fractional viability (10uM) was 0.0971.

With `Cc1ccc(-n2sc(=O)n(Cc3ccc(F)cc3)c2=O)cc1`, the fractional viability reads like this: (2uM) 0.801; (10uM) 0.457.

Consider `COc1nccc(-c2c(-c3ccc(F)cc3)ncn2C2CCC(O)CC2)n1` (stereo unspecified), for which the fractional viability runs as follows: (2uM) 0.999; (10uM) 0.786.

Regarding `N#C/C(=C\c1ccc(O)c(O)c1)C(=O)NCc1ccccc1` [AG-490 (Tyrphostin B42)], the fractional viability by setting is: (2uM) 1.03; (10uM) 1.08.

`COc1cc(/C=C/C(=O)N2CCC=CC2=O)cc(OC)c1OC` [Piperlongumine] yielded a fractional viability (2uM) of 0.31 and a fractional viability (10uM) of 0.085.

Consider `CNC(=O)c1ccccc1Oc1nc(Nc2cc(OC)c(OC)c(OC)c2)ncc1Br`, for which the fractional viability worked out at 0.717 (2uM) and 0.828 (10uM).

Regarding `C=CC(=O)Nc1cccc(Oc2nc(Nc3ccc(N4CCN(C)CC4)cc3OC)ncc2Cl)c1`, the fractional viability (2uM) was found to be 0.964 and the fractional viability (10uM) worked out at 0.766.

Consider `CNCc1ccc(C)c(NC(=O)c2ccc(Nc3nc(-c4ccccc4)c4ccccc4n3)cc2)c1`, for which the fractional viability runs as follows: (2uM) 1.13; (10uM) 0.134.

`CC(=O)c1cc2c(o1)C(=O)c1ccccc1C2=O` [Napabucasin]: the fractional viability runs as follows: (2uM) 0.0542; (10uM) 0.0318.

`CC(C)C[C@H](NC(=O)CNC(=O)c1cc(Cl)ccc1Cl)B1OC(=O)C(CC(=O)O)(CC(=O)O)O1`: the fractional viability is, setting by setting: (2uM) 0.335; (10uM) 0.299.

For the compound `CN1CCC(Nc2nc(Nc3ccc(Oc4ccccc4)cc3)c3c(=O)[nH]cc(Br)c3n2)CC1`, the fractional viability turned out to be 0.289 (2uM) and 0.0528 (10uM).

Consider `CCS(=O)(=O)N1CCN(c2ccc(Nc3ncc(C(N)=O)c(NC4CC4)n3)cc2)CC1`, for which the fractional viability reads like this: (2uM) 0.781; (10uM) 0.496.

In the case of `Cc1cncc(CN2CCC(=C3c4ccc(Cl)cc4CCc4cccnc43)CC2)c1` [Rupatadine Fumarate], the fractional viability reads like this: (2uM) 1.06; (10uM) 0.915.

On to `COc1ccc(/C=C\c2cc(OC)c(OC)c(OC)c2)cc1O` [Combretastatin A4], for which the fractional viability reads like this: (2uM) 0.313; (10uM) 0.292.

On to `CCOC(=O)N[C@@H]1CC[C@@H]2[C@@H](C1)C[C@H]1C(=O)O[C@H](C)[C@H]1[C@H]2/C=C/c1ccc(-c2cccc(F)c2)cn1` [Vorapaxar], for which the fractional viability is, setting by setting: (2uM) 0.913; (10uM) 1.06.

`NNC(=O)c1ccncc1` [Isoniazid] registered a fractional viability (2uM) of 1.01 and a fractional viability (10uM) of 1.08.

As for `O=C(COc1ccc(Cl)cc1)NC1CCC(NC(=O)COc2ccc(Cl)cc2)CC1` (stereo not drawn) [ISRIB (trans-isomer)], the fractional viability worked out at 1.09 (2uM) and 0.976 (10uM).

For `COCC(=O)NC/C=C/c1ccc2ncnc(Nc3ccc(Oc4ccc(C)nc4)c(C)c3)c2c1`, the fractional viability is, setting by setting: (2uM) 1.29; (10uM) 1.17.

Regarding `Cc1nn(-c2ccccc2)c(C)c1C=NN1CCN(Cc2ccccc2)CC1`, the fractional viability reads like this: (2uM) 0.946; (10uM) 0.905.

Turning to `Cc1cc(/N=N/c2ccc(S(=O)(=O)Nc3ccccn3)cc2)c(N)cc1O`, the fractional viability is, setting by setting: (2uM) 0.89; (10uM) 0.64.

In the case of `C1=N/C2=N/c3ccc(OCCN4CCCC4)c(c3)COC/C=C/COCc3cccc(c3)C(=C1)N2` [Pacritinib (SB1518)], the fractional viability was found to be 0.318 (2uM) and 0.0734 (10uM).

Turning to `CS(=O)(=O)CCNCc1ccc(-c2ccc3ncnc(Nc4ccc(OCc5cccc(F)c5)c(Cl)c4)c3c2)o1`, the fractional viability amounted to 1.05 (2uM) and 0.369 (10uM).

Turning to `CCCCc1oc2ccccc2c1C(=O)c1cc(I)c(OCCN(CC)CC)c(I)c1` [Amiodarone HCl], the fractional viability is, setting by setting: (2uM) 0.994; (10uM) 0.867.

Compound `COc1cc2c(cc1OC)CN(CCc1ccc(NC(=O)c3cc(OC)c(OC)cc3NC(=O)c3cnc4ccccc4c3)cc1)CC2` [Tariquidar] registered a fractional viability (2uM) of 0.891 and a fractional viability (10uM) of 0.459.

In the case of `COc1cc2ncnc(Nc3ccc(O)c(Br)c3)c2cc1OC`, the fractional viability stood at 1.37 (2uM) and 1.19 (10uM).
